From the supplement of paper PMC11732987, “Enantioselective OTUD7B fragment discovery through chemoproteomics screening and high-throughput optimisation” (Communications Chemistry, 2025)

Legend:
Assay in all cases: log2 ratio of Biotin-Ahx-Ub-VS probe labelling (fragment/DMSO); higher = less target engagement (more negative = stronger competition), active = hit call of the paper (q ≤ 0.05, log2 ratio ≤ -1)
Settings in all cases: compound concentration: 200 uM; treatment time: 3 h
[1] = molecular target: T1, USP19 (UniProt O94966)
T1 sequence (whole entry): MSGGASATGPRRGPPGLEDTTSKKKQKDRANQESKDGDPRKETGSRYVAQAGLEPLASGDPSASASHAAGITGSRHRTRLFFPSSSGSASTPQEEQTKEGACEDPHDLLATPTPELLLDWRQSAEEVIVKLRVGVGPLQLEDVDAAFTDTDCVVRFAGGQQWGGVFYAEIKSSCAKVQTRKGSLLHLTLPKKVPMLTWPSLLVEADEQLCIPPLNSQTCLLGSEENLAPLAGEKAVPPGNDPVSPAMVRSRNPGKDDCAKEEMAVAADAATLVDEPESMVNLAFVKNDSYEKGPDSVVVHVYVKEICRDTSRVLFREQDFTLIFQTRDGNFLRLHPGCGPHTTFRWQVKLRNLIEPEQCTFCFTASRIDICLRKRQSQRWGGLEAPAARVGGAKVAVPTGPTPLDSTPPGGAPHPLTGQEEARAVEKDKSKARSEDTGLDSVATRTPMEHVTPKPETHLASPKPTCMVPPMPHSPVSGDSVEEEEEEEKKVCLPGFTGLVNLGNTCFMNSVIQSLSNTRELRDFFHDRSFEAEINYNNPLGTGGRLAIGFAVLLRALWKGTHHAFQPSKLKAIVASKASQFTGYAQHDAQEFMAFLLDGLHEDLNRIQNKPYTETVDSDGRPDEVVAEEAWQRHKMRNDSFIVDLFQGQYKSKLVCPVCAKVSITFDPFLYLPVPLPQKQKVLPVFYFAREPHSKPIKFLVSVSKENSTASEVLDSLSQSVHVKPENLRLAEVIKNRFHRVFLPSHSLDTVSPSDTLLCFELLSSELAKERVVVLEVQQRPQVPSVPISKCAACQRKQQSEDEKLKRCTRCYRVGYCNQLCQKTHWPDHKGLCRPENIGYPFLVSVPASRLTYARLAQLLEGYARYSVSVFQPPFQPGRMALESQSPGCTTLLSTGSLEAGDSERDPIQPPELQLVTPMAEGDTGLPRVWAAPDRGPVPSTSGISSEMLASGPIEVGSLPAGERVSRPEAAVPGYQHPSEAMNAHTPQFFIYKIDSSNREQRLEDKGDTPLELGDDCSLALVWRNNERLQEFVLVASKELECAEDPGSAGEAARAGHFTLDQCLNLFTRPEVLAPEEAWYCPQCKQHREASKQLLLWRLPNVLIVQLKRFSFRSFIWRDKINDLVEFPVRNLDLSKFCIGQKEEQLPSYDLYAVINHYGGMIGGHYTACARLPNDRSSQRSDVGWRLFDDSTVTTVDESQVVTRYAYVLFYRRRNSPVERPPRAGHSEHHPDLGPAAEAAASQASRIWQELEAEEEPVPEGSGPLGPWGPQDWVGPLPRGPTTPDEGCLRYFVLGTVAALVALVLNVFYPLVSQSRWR
In short: (§1)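 HEK293T lysate, 495 µg per sample in Tris/CHAPS/IGEPAL buffer with protease inhibitors, was treated in triplicate with fragment at 200 µM or vehicle for 3 h and then with Biotin-Ahx-Ub-VS at 0.5 µM final for 1 h. Labelled DUBs were NeutrAvidin-enriched, digested with LysC and trypsin, and run by diaPASEF LC-MS/MS. Spectronaut label-free quantities were global-median-normalised, and values are average log2 fragment/vehicle ratios by unpaired t-test on proteins with ≥2 unique peptides.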

[2] = molecular target: T2, USP22 (UniProt Q9UPT9)
T2 sequence (whole entry): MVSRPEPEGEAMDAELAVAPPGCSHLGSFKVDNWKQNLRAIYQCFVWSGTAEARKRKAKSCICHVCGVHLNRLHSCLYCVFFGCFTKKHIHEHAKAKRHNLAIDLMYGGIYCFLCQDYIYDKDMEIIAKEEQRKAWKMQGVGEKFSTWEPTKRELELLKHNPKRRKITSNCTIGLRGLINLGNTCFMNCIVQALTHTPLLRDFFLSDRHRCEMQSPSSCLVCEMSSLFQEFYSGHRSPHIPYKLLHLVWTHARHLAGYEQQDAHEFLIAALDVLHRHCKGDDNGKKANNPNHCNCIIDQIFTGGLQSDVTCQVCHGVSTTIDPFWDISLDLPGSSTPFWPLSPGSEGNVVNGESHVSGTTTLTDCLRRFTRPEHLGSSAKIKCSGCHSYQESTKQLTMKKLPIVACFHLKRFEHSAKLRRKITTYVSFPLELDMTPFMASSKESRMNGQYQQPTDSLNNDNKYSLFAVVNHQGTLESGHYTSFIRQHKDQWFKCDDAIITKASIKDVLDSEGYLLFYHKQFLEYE
In short: as §1

[3] = molecular target: USP24 (UniProt Q9UPU5)
In short: as §1

[4] = molecular target: T3, USP25 (UniProt Q9UHP3)
T3 sequence (whole entry): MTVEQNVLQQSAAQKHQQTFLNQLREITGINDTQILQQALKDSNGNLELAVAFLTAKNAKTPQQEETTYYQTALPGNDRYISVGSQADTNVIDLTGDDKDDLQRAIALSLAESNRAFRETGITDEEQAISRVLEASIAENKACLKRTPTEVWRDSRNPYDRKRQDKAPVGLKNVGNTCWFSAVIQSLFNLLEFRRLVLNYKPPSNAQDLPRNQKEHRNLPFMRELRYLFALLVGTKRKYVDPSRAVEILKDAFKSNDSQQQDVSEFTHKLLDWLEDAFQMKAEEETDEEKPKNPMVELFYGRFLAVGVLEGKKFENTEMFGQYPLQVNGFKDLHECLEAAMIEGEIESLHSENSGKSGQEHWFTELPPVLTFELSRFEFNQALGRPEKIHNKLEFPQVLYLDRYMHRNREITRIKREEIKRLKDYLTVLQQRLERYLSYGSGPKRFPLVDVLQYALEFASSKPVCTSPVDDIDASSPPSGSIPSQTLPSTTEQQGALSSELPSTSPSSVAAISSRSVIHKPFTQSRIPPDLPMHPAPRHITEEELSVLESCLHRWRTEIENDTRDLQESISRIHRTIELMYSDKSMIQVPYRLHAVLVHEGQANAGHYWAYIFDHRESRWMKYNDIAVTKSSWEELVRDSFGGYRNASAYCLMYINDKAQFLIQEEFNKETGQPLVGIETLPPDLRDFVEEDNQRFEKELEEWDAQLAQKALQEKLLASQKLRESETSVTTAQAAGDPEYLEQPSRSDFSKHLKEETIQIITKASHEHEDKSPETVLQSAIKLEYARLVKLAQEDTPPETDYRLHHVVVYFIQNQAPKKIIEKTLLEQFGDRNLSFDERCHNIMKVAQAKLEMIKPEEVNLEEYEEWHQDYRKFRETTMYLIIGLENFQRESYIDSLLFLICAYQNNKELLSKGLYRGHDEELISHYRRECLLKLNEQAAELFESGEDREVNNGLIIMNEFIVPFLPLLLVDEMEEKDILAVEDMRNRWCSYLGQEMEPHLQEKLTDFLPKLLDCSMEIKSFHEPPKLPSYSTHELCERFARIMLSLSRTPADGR
In short: as §1

[5] = molecular target: T4, USP28 (UniProt Q96RU2)
T4 sequence (whole entry): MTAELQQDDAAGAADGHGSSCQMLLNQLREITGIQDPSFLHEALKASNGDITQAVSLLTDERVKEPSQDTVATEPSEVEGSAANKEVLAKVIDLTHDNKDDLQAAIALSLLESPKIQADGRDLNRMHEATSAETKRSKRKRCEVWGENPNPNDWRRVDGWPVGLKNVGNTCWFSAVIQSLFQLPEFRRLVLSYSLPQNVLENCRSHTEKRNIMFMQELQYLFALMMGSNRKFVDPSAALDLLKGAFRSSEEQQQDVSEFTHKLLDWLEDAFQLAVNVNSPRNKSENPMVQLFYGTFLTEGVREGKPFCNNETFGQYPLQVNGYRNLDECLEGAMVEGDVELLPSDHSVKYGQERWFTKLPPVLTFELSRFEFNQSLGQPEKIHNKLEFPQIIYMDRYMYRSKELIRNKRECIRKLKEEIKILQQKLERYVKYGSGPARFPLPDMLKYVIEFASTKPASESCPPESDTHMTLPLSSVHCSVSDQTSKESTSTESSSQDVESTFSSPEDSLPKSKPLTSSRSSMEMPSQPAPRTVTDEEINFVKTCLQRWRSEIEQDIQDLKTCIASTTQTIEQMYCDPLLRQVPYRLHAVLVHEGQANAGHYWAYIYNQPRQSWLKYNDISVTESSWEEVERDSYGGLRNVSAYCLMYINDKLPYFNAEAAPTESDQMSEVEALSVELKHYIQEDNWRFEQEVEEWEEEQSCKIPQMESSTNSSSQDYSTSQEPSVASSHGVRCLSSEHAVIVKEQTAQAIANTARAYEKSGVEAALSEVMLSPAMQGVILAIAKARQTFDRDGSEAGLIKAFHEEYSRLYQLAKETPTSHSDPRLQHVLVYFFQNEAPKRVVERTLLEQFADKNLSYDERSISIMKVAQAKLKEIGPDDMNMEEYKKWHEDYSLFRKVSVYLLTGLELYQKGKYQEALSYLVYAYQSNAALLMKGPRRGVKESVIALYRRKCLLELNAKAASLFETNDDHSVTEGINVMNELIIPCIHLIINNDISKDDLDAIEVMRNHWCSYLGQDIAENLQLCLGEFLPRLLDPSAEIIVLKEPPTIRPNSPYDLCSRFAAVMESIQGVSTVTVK
In short: as §1

Measured: log2 ratio of Biotin-Ahx-Ub-VS probe labelling

Sequence of USP24 (Q9UPU5 whole entry): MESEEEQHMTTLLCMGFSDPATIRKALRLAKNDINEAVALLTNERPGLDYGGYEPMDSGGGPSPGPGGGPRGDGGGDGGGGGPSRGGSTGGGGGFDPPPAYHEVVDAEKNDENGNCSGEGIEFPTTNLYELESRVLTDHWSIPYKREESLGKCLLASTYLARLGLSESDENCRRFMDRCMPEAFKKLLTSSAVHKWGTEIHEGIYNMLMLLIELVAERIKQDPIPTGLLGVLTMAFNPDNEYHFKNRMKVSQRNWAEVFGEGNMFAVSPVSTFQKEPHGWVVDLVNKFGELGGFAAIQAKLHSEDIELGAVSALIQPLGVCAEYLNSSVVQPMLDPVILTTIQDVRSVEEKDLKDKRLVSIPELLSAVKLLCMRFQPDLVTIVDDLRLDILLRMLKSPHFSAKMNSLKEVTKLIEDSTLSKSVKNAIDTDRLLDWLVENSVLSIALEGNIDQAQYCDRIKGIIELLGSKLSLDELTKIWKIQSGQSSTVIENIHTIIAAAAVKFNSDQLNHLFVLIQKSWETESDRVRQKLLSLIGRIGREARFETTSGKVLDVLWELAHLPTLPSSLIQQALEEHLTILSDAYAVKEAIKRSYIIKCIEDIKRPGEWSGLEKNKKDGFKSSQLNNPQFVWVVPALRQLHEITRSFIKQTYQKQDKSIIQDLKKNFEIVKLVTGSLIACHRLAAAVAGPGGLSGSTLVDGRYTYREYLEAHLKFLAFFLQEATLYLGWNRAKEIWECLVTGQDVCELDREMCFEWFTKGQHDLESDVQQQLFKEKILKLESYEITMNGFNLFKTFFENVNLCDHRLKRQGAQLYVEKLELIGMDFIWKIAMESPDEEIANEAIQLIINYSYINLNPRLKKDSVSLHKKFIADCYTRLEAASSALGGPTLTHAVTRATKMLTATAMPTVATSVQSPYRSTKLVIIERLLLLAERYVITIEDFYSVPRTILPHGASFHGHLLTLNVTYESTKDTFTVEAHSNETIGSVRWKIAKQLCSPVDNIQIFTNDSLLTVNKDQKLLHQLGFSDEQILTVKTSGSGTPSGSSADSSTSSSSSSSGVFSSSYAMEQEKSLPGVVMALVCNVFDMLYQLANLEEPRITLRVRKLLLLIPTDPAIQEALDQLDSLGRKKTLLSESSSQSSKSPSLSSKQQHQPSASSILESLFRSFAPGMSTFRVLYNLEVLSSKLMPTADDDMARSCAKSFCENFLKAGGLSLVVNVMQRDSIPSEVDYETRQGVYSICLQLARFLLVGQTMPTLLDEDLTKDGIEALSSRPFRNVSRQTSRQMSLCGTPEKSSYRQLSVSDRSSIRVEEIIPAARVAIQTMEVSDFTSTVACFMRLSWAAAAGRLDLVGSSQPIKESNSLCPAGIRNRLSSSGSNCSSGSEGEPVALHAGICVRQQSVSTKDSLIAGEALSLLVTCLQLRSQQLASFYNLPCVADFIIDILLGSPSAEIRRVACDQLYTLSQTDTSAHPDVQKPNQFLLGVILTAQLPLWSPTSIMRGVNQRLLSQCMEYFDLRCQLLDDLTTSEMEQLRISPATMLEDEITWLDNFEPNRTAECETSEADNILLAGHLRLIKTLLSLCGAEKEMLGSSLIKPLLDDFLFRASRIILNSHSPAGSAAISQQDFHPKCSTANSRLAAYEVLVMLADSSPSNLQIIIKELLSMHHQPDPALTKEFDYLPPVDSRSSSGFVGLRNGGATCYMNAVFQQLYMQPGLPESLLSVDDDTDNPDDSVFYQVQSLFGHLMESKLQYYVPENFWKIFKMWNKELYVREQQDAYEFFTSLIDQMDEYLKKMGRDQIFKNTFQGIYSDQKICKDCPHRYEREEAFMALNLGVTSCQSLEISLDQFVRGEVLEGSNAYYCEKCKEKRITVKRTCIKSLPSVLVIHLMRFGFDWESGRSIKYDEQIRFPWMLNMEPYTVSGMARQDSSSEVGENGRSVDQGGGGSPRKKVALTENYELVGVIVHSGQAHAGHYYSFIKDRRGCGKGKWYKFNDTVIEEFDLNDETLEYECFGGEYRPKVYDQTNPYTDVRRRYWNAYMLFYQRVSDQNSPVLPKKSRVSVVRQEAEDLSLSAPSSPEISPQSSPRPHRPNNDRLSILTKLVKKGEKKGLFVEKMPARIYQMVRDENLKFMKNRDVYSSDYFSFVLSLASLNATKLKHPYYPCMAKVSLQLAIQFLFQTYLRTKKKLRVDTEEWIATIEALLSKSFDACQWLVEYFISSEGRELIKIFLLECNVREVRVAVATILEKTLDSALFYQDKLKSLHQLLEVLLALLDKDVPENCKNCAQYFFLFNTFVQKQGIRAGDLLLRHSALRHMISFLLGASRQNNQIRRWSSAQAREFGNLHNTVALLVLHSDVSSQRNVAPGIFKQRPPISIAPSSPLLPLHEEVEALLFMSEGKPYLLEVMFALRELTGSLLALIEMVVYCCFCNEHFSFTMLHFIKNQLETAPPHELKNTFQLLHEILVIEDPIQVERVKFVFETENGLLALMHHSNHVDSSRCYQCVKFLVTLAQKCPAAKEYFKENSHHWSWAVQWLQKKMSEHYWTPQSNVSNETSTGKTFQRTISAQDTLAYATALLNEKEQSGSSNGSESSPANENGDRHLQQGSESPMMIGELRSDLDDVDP

O=C(CCl)N1CCOCCC1c1ccccc1 (stereo not given)
inactive: [1] -0.132 | [2] 0.147 | [3] -0.633 | [4] 0.0233 | [5] -0.12
